Experimental findings from PubChem BioAssay AID977622 (Broad Institute, 2014) are described below.

Hit rate of the full screen: of about 1,900 compounds, fewer than 10 were called active. Roughly 39% stayed inconclusive and do not appear here.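 The calls were made as follows: active = Green signal of the normal strain falls at least twice as much as red signal of the resistant mutant, with overall culture growth loss under a set limit; inconclusive = no clear call, values can overlap the other calls; inactive = the rest.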 A selection follows.

Assay [1] can be described thus: growth inhibition of wild-type GFP E. coli, dose response, h38 mutant RFP, cherry-pick (AID 977622). The settings on record: 24 h; activity change: E. coli mixed culture, total growth OD600 at 50 uM, at 50 µM; E. coli WT ribosome GFP fluorescence, mixed culture, at 50 µM (top of the series).
Assay [2] concerns E. coli h38 humanized mutant ribosome RFP fluorescence, mixed culture, 24 h. The assay is described as above. As to conditions: h38 mutant RFP at 50 uM; at 50 µM.

Consider `c1ccc(SCc2nc3ccccc3s2)nc1`, for which, in assay [1], the activity change was -3.53% and the compound was called inactive. Also, the activity change in assay [2] stood at 8.07%.

Regarding `Cc1ccc(NS(=O)(=O)c2ccc3c(c2)CCC(=O)N3)cc1C`, in assay [1], the activity change was -8.95% and the call was inactive. Moreover, the activity change in assay [2] was -10.9%.

In the case of `O=C(Nc1cccc(F)c1)N1C[C@@H]2[C@H](c3ccccc31)[C@H](CO)N2C(=O)Cc1ccccn1`, in assay [1], the activity change came to 4.66% and the compound was called inactive. Besides, the activity change in assay [2] was -3.32%.

On to `COc1ccc(-c2cc(C(=O)Nc3ccc(C(N)=O)cc3)c3ccccc3n2)cc1OC`, for which, in assay [1], the activity change came out at 8% and the result was inactive. In assay [2], the activity change was -4.25%.

With `N#Cc1ccc(-c2ccc(C3[C@H]4CNC[C@@H]3N4S(=O)(=O)c3ccc(-c4ccccc4)cc3)cc2)cc1` (stereo partly drawn), in assay [1], the activity change was -54.5% and the call was inactive. Moreover, the activity change in assay [2] came to 244%.

As for `Nc1ccc(C(=O)OCCCc2nc3cc4ccccc4cc3[nH]2)cc1`, in assay [1], the activity change is 3.79% and the compound was classed as inactive. In assay [2], the activity change was found to be 0.364%.

As to `O=C(NCc1nc2ccccc2[nH]1)c1ccc(S(=O)(=O)N2CCCC2)cc1`, in assay [1], the activity change is -24.9% and the outcome was inactive. Besides, the activity change in assay [2] is 2.82%.

`CC[n+]1c(C)cc2c(sc3ccccc32)c1C`: in assay [1], the activity change was -0.26% and the compound was classed as inactive. Also, in assay [2], the activity change is -7%.

On to `COc1ccccc1NC(=O)CSc1ncc(CO)n1Cc1ccc(F)cc1`, for which, in assay [1], the activity change is -27.8% and the outcome was inactive. Also, in assay [2], the activity change was -17.1%.

Regarding `CSc1ccc(CN(C)C(=O)C(c2ccccc2)c2ccccc2)cc1`, in assay [1], the activity change is -21.9% and the outcome was inactive. Also, the activity change in assay [2] is -20.3%.

Consider `O=C(Nc1ccc(C(=O)Nc2ccccc2Cl)cc1)c1cccnc1`, for which, in assay [1], the activity change was -26.4% and the compound was classed as inactive. Further, the activity change in assay [2] was -26%.

On to `COC(=O)c1ccc(CCc2cc(O)c(Br)cc2O)cc1`, for which, in assay [1], the activity change was -52.8% and the call was inactive. Also, the activity change in assay [2] came to 27.3%.

Take `O=C(Nc1ccc(C(=O)c2ccccc2)cc1)c1ccccc1`: in assay [1], the activity change was -40.2% and the result was inactive. For the same compound, the activity change in assay [2] is -22.1%.

On to `OC[C@H]1[C@H](c2ccc(-c3ccc(F)cc3)cc2)[C@@H]2CN(Cc3ccncc3)CCCCN12`, for which the activity change in assay [1] is -3.55%; in assay [2], -17.5%. Further, the outcome in assay [1] was inactive.

Consider `O=C(NCCCn1ccnc1)c1sc2cc([N+](=O)[O-])ccc2c1Cl`, for which, in assay [1], the activity change is -6% and the result was inactive. The activity change in assay [2] was -1.75%.

In the case of `CCC1(CC)NC(=O)N(CC(=O)N2N=C(c3ccc(Cl)cc3)CC2c2ccco2)C1=O` (stereo not drawn), in assay [1], the activity change is -19.3% and the compound was called inactive. Also, the activity change in assay [2] was -38.4%.

For `O=C(COc1cccc2c1CCN(Cc1ccccc1F)C2=O)N1CCCCC1`, in assay [1], the activity change was -32.1% and the compound was called inactive.

As to `O=C(Nc1cccc(S(=O)(=O)c2cccc(NC(=O)C3CC3)c2)c1)C1CC1`, the activity change is -38.1% in assay [1] and 4.96% in assay [2]. Moreover, in assay [1], the compound was classed as inactive.

With `O=S(=O)(Cc1ccccc1)N1CCCCN2[C@@H](CO)[C@@H](c3ccc(-c4cccnc4)cc3)[C@@H]2C1`, in assay [1], the activity change is -6.81% and the outcome was inactive. Besides, the activity change in assay [2] turned out to be 16.2%.

`Cc1noc(C)c1NC(=O)Nc1ccc2c(c1)C(=O)N([C@@H](C)CO)C[C@@H](C)[C@@H](CN(C)C(=O)Nc1ccc3c(c1)OCO3)OCCCC[C@@H](C)O2`: in assay [1], the activity change was -2.53% and the outcome was inactive. Further, the activity change in assay [2] amounted to 20.3%.

As to `Fc1ccc(-c2nc3c(Cl)cc(C(F)(F)F)cn3c2Cc2ccsc2)cc1`, in assay [1], the activity change is -5.9% and the outcome was inactive. Besides, the activity change in assay [2] worked out at 5.92%.

Consider `COC(=O)CN1C(=S)N(c2ccc(F)cc2)C(=O)C1CC(=O)Nc1ccc(OC)cc1` (stereo not drawn), for which the activity change in assay [1] was -4.61%; in assay [2], 9.32%. The compound was called inactive in assay [1].

`CCOc1ccc(C(C)=O)cc1CN1C(=O)NC2(CCCCCCC2)C1=O`: in assay [1], the activity change is -23.9% and the compound was classed as inactive. In addition, the activity change in assay [2] is -21%.

`O=C(c1ccc2c3c(cccc13)CC2)N1CCN(c2ncccn2)CC1`: in assay [1], the activity change was -3.01% and the compound was called inactive. Further, in assay [2], the activity change is -11.5%.

Take `Cc1ccc(NC(=O)CN(C)S(=O)(=O)c2cccc3cccnc23)cc1F`: in assay [1], the activity change is -37.4% and the outcome was inactive. Besides, the activity change in assay [2] was -40.8%.

`O=c1[nH]c2cc([N+](=O)[O-])ccc2c2ccccc12`: in assay [1], the activity change amounted to 4.42% and the compound was called inactive.

In the case of `COC(=O)c1cc2c(c3c4cc(F)ccc4n(S(=O)(=O)c4cccc(C)c4)c13)C(=O)N(Cc1ccco1)C2`, the activity change was -11.5% in assay [1] and 17.4% in assay [2]. For the same compound, in assay [1], the outcome was inactive.

Consider `O=C(Cc1ccc(Cl)cc1)c1ccc(O)cc1`, for which, in assay [1], the activity change was -1.58% and the compound was called inactive.

Consider `Cc1ccc(Cc2c(-c3ccc(C#N)cc3)nc3ccc(Br)cn23)cc1`, for which, in assay [1], the activity change is 2.82% and the compound was called inactive. Besides, in assay [2], the activity change was -11%.

As for `O=c1c2ccccc2cnn1Cc1n[nH]c(=S)n1C1CC2CCC1C2` (stereo not drawn), the figures for the activity change in assay [1] and in assay [2] were -3.34% and -28.9%, respectively. Also, the outcome in assay [1] was inactive.

`Cc1cccc(-c2ccc([C@H]3[C@H](CO)N4CCCCN(S(=O)(=O)c5ccccc5C)C[C@@H]34)cc2)c1`: in assay [1], the activity change stood at 4.65% and the result was inactive. The activity change in assay [2] worked out at 11.4%.

`Nc1ccc2nc(-c3ccc(Cl)cc3)[nH]c2c1`: the result in assay [1] was inactive. For the same compound, the activity change in assay [2] is -11.3%.

In the case of `CS(=O)(=O)N1CC2CCCN2c2ccc(C(F)(F)F)cc21` (stereo not drawn), in assay [1], the activity change was -10.4% and the compound was classed as inactive. In addition, in assay [2], the activity change is 2.53%.

Turning to `Cc1ccc(C)c(N(CC(=O)NC2CCCC2)C(=O)c2oc(C(C)(C)C)cc2C)c1`, in assay [1], the activity change is -14.2% and the result was inactive. The activity change in assay [2] is 21%.

As to `COc1cc2ccccc2cc1C(=O)NC1CCCCC1`, in assay [1], the activity change was -0.887% and the call was inactive.

As for `COCCCNC(=O)c1ccc(-c2nc3ccccc3nc2-c2ccccc2)cc1`, in assay [1], the activity change is -2.27% and the outcome was inactive. For the same compound, the activity change in assay [2] is 8.8%.

For `Cc1ccc(NC(=O)CCCSc2ccccc2)cc1S(=O)(=O)N1CCOCC1`, in assay [1], the activity change was found to be 7.64% and the compound was classed as inactive. Besides, the activity change in assay [2] was determined as 4.8%.

Regarding `NC(=O)c1cc(C(=O)c2ccc(Cl)cc2)c[nH]1`, the activity change in assay [1] is -13.1%; in assay [2] it was 0.863%. The result in assay [1] was inactive.

On to `Cc1noc(C)c1NC(=O)Nc1ccc2c(c1)C(=O)N([C@@H](C)CO)C[C@H](C)[C@@H](CN(C)C(=O)Nc1ccc3c(c1)OCO3)OCCCC[C@H](C)O2`, for which, in assay [1], the activity change is -13.3% and the result was inactive. Moreover, in assay [2], the activity change turned out to be 7.1%.

As for `O=C(c1ccccc1)N(c1ccccc1)c1nccc2ccccc12`, in assay [1], the activity change was -7.9% and the call was inactive. In assay [2], the activity change amounted to 31.1%.

Turning to `Cc1ccc(S(=O)(=O)Nc2ccccc2CNc2cccc(C)n2)cc1`, in assay [1], the activity change was -17.7% and the result was inactive.

On to `CCC(C(=O)Nc1ccsc1C(=O)OC)c1ccccc1` (stereo not drawn), for which the activity change was -5.91% in assay [1] and 40.7% in assay [2]. Also, the compound was classed as inactive in assay [1].

Consider `CCOc1ccc(-c2nc(-c3cccs3)c(CC(=O)O)s2)cc1OC`, for which the values for the activity change in assay [1] and in assay [2] were -21.4% and -8.71%, respectively. The compound was called inactive in assay [1].

Consider `COc1ccc(NS(=O)(=O)c2ccc(Cl)c(NC(=O)c3ccccc3F)c2)cc1`, for which, in assay [1], the activity change is -40% and the result was inactive. The activity change in assay [2] was -6.96%.

With `Cc1noc(C)c1NC(=O)Nc1ccc2c(c1)C(=O)N([C@@H](C)CO)C[C@@H](C)[C@H](CN(C)C(=O)Nc1ccc3c(c1)OCO3)OCCCC[C@H](C)O2`, in assay [1], the activity change was -12.5% and the result was inactive. In assay [2], the activity change is -3.87%.

Take `COc1cc(-c2ccc(N3C(c4ccsc4)=Cc4ccc(F)cc4C3c3c[nH]c4ccc(C#N)cc34)cc2)cc(OC)c1OC` (stereo not drawn): in assay [1], the activity change worked out at 7.16% and the compound was called inactive. The activity change in assay [2] was 8.77%.

Turning to `c1ccc2c(c1)CSc1ccccc1N2`, in assay [1], the activity change is -5.5% and the result was inactive. Further, the activity change in assay [2] was -11.4%.

For the compound `CC(C)=C(c1ccc(Cl)cc1)c1c(N)ncnc1N`, the activity change in assay [1] is -10.9%; in assay [2], -21.6%. The result in assay [1] was inactive.
